Results on 78 compounds are retold here after PubChem BioAssay AID624319 (Sanford-Burnham Center for Chemical Genomics, 2012).

Hit rate of the full screen: of about 1,400 compounds, about 210 (15%) were called active. Cut-off read from the data, not from the text of the source: active = inhibition mostly above about 39% (no sharp cut-off); inactive = mostly below about 34%. The list is a sample of the results.

For this experiment, the target named is Sentrin-specific protease 8 (Homo sapiens) (UniProt Q96LD8). Briefly: retest of SENP8 deneddylase blockers – biochemical, Nedd8 protein substrate, single concentration, confirmation (AID 624319). The settings on record: purified SENP8, Nedd8-AMC/pro-Nedd8 cleavage fluorescence, 30 min; at 25 µM; hits give high values.
Sequence of Sentrin-specific protease 8 (Homo sapiens) (Q96LD8 whole entry, looked up): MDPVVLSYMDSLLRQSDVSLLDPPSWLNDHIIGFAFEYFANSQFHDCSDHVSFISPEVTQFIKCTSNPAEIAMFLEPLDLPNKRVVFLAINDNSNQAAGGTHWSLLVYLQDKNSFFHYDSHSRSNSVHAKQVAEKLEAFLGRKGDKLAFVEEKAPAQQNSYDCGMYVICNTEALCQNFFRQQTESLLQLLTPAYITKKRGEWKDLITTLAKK
On to `O=P(O)(CP(=O)(c1ccccc1)c1ccccc1)c1ccccc1O`, for which the inhibition – broadly, the change of the read-out against control, counted positive when it falls – is 13.6% (inactive).

As for `Cc1[nH][nH]c(=O)c1C(c1ccc(-c2ccc(Cl)cc2)o1)c1c(C)[nH][nH]c1=O`, the inhibition is 49.8% (active).

With `Nn1cnnc1N/N=C/c1cc([N+](=O)[O-])c(Cl)cc1Cl`, the inhibition was 16.6% (inactive).

Turning to `O=C(Cc1ccccc1)NC(=S)Nc1ccc(N2CCCCC2)cc1`, the inhibition is 11.4% (inactive).

`Nc1ccc2nc3c(=O)[nH]c(=S)[nH]c3nc2c1`: the inhibition was 26.8% (inactive).

`CCCCNCCS(=O)(=O)NCc1ccccc1`: the inhibition is 26.8% (inactive).

For the compound `CN1C(=O)/C(=C/C=C2\SCCN2C)OC1=S`, the inhibition was 29.4% (inactive).

Take `COc1cccc(N(CC(=O)NCCSc2ccccn2)S(C)(=O)=O)c1`: the inhibition was 3.26% (inactive).

Consider `CCc1ccccc1NC(=O)[C@@H]1CCC(=O)N1C1OC(=O)c2c1ccc(OC)c2OC` (stereo partly drawn), for which the inhibition is 13.7% (inactive).

As to `O=c1[nH]c2ccccc2s1`, the inhibition was 1.69% (inactive).

Consider `COc1ccc(-c2nnco2)cc1OC`, for which the inhibition is 14.3% (inactive).

Take `NN=C(NN=Cc1ccccc1)c1ccccc1`: the inhibition is 43.8% (active).

Turning to `CN1CCc2ccccc2C1Cc1ccccc1NC(=O)c1sc2ccccc2c1Cl` (stereo not drawn), the inhibition is 0.2% (inactive).

`CCOC(=O)C1CCCN(C(=O)c2ccc(C)c(F)c2)CC1` (stereo not drawn): the inhibition is 10.1% (inactive).

With `O=C(NCCCN1CCN(c2ccc(F)cc2)CC1)Nc1ccc([N+](=O)[O-])cc1`, the inhibition is 31.9% (inactive).

In the case of `CCN1CCC2(CC1)N=C(c1ccc(F)cc1)C(=S)N2C(=O)c1ccc(C)cc1`, the inhibition was 54.5% (active).

Consider `CC1CCN(c2ccc([N+](=O)[O-])c(SCCO)c2)CC1`, for which the inhibition was 19.1% (inactive).

Consider `O=C1Nc2ccc([N+](=O)[O-])cc2C1=Nc1cccc(CO)c1`, for which the inhibition was 76.8% (active).

On to `CCN(CC)C(=O)CCC(=O)Nc1ccc(C(=O)OC)cc1`, for which the inhibition is 8% (inactive).

`CCc1ccc(-c2nnn(Cc3nn[nH]n3)n2)cc1`: the inhibition was 10.7% (inactive).

Turning to `CC1(C)Cc2cccc(OCC(=O)Nc3nccs3)c2O1`, the inhibition was 2.41% (inactive).

Regarding `CCCC1CCC(=NNC(=S)NCCc2ccccc2)CC1` (stereo not drawn), the inhibition is 5.71% (inactive).

With `CC(=O)N1CCN(S(=O)(=O)c2cccc(C(=O)NC3CCC(C)CC3)c2)CC1` (stereo not drawn), the inhibition was 3.29% (inactive).

Turning to `CCc1ccccc1NC1c2ccccc2C(=O)N1c1cccnc1` (stereo not drawn), the inhibition is 12.2% (inactive).

In the case of `CCOC(=O)CNC(=O)N1c2ccccc2Sc2ccccc21`, the inhibition is 16.6% (inactive).

Regarding `Cc1ccc(C(=O)c2ccc(N3CCN(C)CC3)c([N+](=O)[O-])c2)cc1`, the inhibition is 14.5% (inactive).

As to `CCOC(=O)/C(=N\Nc1ccccc1[N+](=O)[O-])c1csc(Nc2ccccc2)n1`, the inhibition was 15% (inactive).

In the case of `CCOc1ccc(C(c2c(C)[nH][nH]c2=O)c2c(C)[nH][nH]c2=O)cc1OCC`, the inhibition was 2.47% (inactive).

Consider `Cc1nc(SCC(=O)c2ccccc2)c([N+](=O)[O-])[nH]1`, for which the inhibition was 10.2% (inactive).

On to `O=C(c1cccc(F)c1)N1CCN(c2ccc([N+](=O)[O-])c3cccnc23)CC1`, for which the inhibition is 16.9% (inactive).

In the case of `O=C(OCC(=O)N1CCN(c2ccccc2)CC1)c1ccc([N+](=O)[O-])s1`, the inhibition was 57% (active).

Take `Cc1ccc(C(=O)N/N=C\c2cc(Br)c(Br)o2)cn1`: the inhibition was 6.43% (inactive).

In the case of `COC(=O)C1=C(C(=O)c2ccc(C)cc2)C(c2ccccc2)n2nnnc2N1` (stereo not drawn), the inhibition was 18.1% (inactive).

Take `COc1ccc(Br)cc1/C=N/Nc1ccc(S(=O)(=O)Nc2ccccc2C(=O)O)cc1[N+](=O)[O-]`: the inhibition was 21.5% (inactive).

For the compound `O=C(NC(=S)N1CCCCC1c1cccnc1)c1ccccc1` (stereo not drawn), the inhibition is 8.53% (inactive).

In the case of `O=[N+]([O-])c1ccccc1NCc1ccccc1Cl`, the inhibition was 20.6% (inactive).

As for `O=C(Nc1ccc(C(=O)O)c(O)c1)c1ccccc1`, the inhibition was 0.26% (inactive).

Take `O=[N+]([O-])c1ccc(C=Nc2ccc(Cl)cc2Cl)s1`: the inhibition is 14.4% (inactive).

As to `CCOc1cc(NC(=O)c2ccccc2C(=O)O)c(OCC)cc1NC(=O)c1ccccc1F`, the inhibition was -3.99% (inactive).

As for `CCOc1ccc(NCCC(=O)c2ccc3c(c2)OCO3)cc1`, the inhibition was 23.6% (inactive).

Consider `COC(=O)CCCC1=CC2=CC(=O)C(C)(OC(=O)c3cccs3)C(=O)C2=CN1CC(C)C` (stereo not drawn), for which the inhibition was 52.7% (active).

Regarding `O=[N+]([O-])c1ccc(N2CCSCC2)cc1O`, the inhibition is 22.9% (inactive).

Take `c1coc(-c2nc3nc4ccccc4n3nc2-c2ccco2)c1`: the inhibition is 20.6% (inactive).

As to `Oc1ccc(N=Cc2sc3ccccc3c2Cl)cc1`, the inhibition was 11.3% (inactive).

Consider `CCC(C)[C@H](NC(=O)N1c2ccccc2NC(=O)[C@@H]1C(C)C)C(=O)N[C@@H](Cc1ccccc1)C(=O)O` (stereo partly drawn), for which the inhibition was 7.29% (inactive).

In the case of `COc1ccc(C(=O)c2c3ccc([N+](=O)[O-])cc3[n+]([O-])n2CCCN)cc1`, the inhibition was 70.5% (active).

In the case of `O=C(COc1ccccc1)N1CCc2ccccc2C1`, the inhibition was 44.4% (active).

For the compound `CN(c1ccc(C(=O)N2CCc3ccccc3C2)cc1)S(C)(=O)=O`, the inhibition was 42.8% (active).

On to `COc1cc(C(=S)N2CCOCC2)cc(OC)c1OC(=O)c1cc([N+](=O)[O-])cc([N+](=O)[O-])c1`, for which the inhibition is 26.8% (inactive).

Take `COc1ccc(-c2[nH][nH]c(=O)c2NC(=O)c2ccc([N+](=O)[O-])cc2)cc1`: the inhibition is 34.5% (inactive).

For the compound `CC1(C)C2CCC1(C)C(OC(=O)c1ccc(O)cc1)C2` (stereo not drawn), the inhibition was 18.1% (inactive).

`Cc1cc(C)c(/C=C2\C(=O)Nc3ccccc32)[nH]1`: the inhibition is 11.5% (inactive).

Consider `CCc1cccc(C)c1NC(=O)COC(=O)CC1CCCC1`, for which the inhibition was 29.1% (inactive).

With `CC/C(=N/Nc1ccccc1)c1cnnc(SC)n1`, the inhibition is 16.1% (inactive).

`CCOCCCn1c(NN)nc2ccccc2c1=O`: the inhibition is 0.12% (inactive).

For the compound `Cn1c2ccc(F)cc2c2nnc(NN)nc21`, the inhibition is -8.09% (inactive).

Consider `CCOC(=O)c1ccc(N2C(=O)CC(N(C)Cc3ccccc3)C2=O)cc1` (stereo not drawn), for which the inhibition was 18.6% (inactive).

Consider `CCN=C1SC(CC(=O)Nc2ccc(C)cc2)C(=O)N1CC` (stereo not drawn), for which the inhibition is 12.9% (inactive).

As to `Cc1ccc(NS(=O)(=O)c2ccc(N/N=C/c3ccccc3OCC(=O)O)c([N+](=O)[O-])c2)c(C)c1`, the inhibition was 29.4% (inactive).

`Cc1ccc(C(=O)N/C(=C/c2ccc(-c3cccc([N+](=O)[O-])c3)o2)C(=O)NCCCN(C)C)cc1`: the inhibition was 17.4% (inactive).

On to `CCCCCCCCCCCCCCCC(=O)OC/C=C(C)/C=C/C=C(C)/C=C/C1=C(C)CCCC1(C)C`, for which the inhibition is 4.1% (inactive).

On to `Cc1sc2ccccc2c1CNC[C@H]1O[C@@H](n2ccc(=O)[nH]c2=O)[C@H](O)[C@@H]1O`, for which the inhibition is 8.62% (inactive).

Regarding `O=C1CC(c2ccccc2)=NN1c1ccc([N+](=O)[O-])cc1`, the inhibition was 46.5% (active).

For `Cc1cc([N+](=O)[O-])c(NC2CCCCC2)c([N+](=O)[O-])c1`, the inhibition is 11% (inactive).

For `CC(C)CC(=O)N=C1SC2CS(=O)(=O)CC2N1CCc1ccccc1` (stereo not drawn), the inhibition was -0.28% (inactive).

`CC(C)Cc1nnc(NC(=O)CCC(=O)Nc2ccc3cn[nH]c3c2)s1`: the inhibition is 2.31% (inactive).

On to `Cc1ccccc1NCC(=O)N/N=C\c1ccc([N+](=O)[O-])s1`, for which the inhibition was 31.1% (inactive).

`CCOC(=O)C(CC)Sc1ncnc2c1nnn2-c1ccc(F)cc1` (stereo not drawn): the inhibition was 14.5% (inactive).

For `O=C(Nc1cc2c3c(c1)C1CCCC1CN3CC1CCCC21)c1ccc([N+](=O)[O-])cc1` (stereo not drawn), the inhibition is 24.6% (inactive).

As to `CC(C)[C@H](NC(=O)N1CC(=O)Nc2ccccc21)C(=O)N[C@@H](Cc1c[nH]c2ccccc12)C(=O)O`, the inhibition is 15% (inactive).

Turning to `Cc1cc(C)nc(N/N=C/c2ccc([N+](=O)[O-])o2)n1`, the inhibition was 22.3% (inactive).

With `O=c1[nH]n2c(=O)c3c([nH]c2c1N=Nc1ccccc1)CCC3`, the inhibition is 25.4% (inactive).

Consider `COc1ccc(S(=O)(=O)Nc2ccc3cn[nH]c3c2)cc1[N+](=O)[O-]`, for which the inhibition is 14.1% (inactive).

As to `O=C(c1ccccc1)N1CCN(c2ccc([N+](=O)[O-])c(NCc3ccco3)c2)CC1`, the inhibition was 14.3% (inactive).

In the case of `COC(=O)Cn1c2ccc(C)cc2c2nc(C)sc21`, the inhibition was 14.2% (inactive).

For the compound `O=C(COC(=O)c1ccc([N+](=O)[O-])o1)NC12CC3CC(CC(C3)C1)C2`, the inhibition is 81.4% (active).

As for `CN1CCN(S(=O)(=O)c2ccc(N3CCN(c4ccccc4O)CC3)c([N+](=O)[O-])c2)CC1`, the inhibition is 29.3% (inactive).

Regarding `Cc1cccc(OCC(=O)NC(=S)Nc2ccccc2N2CCOCC2)c1`, the inhibition is 13% (inactive).
